Compound activity deposited in PubChem by National Center for Advancing Translational Sciences (NCATS).
HT1080 IDH1KD tx: kills HT-1080 cells with IDH1 knockdown; HT-1080 IDH1 knockdown viability, ATP luminescence, 48 h; Potency, µM (doses to about 46.1 µM), for the others: at the highest dose activity, negative = toxicity, usual class: cytotoxic; 360,000 tested, 2% active;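 also: 0% = DMSO wells and -100% = cell-free medium wells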
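Using the IDH1-knockdown HT-1080 line run in the same batch and compound series as the NT line, viability after 48 h at 37 °C was determined by CellTiter-Glo luminescence and expressed as % activity.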
HT1080-NT tox: kills 2HG-producing HT-1080-NT fibrosarcoma cells | HT-1080-NT fibrosarcoma viability, CellTiter-Glo ATP luminescence, 48 h | Potency, µM (titrated, usually from 46.1 µM), inactives show at the top dose activity, negative = less viability, hits mostly cytotoxic | 360,000 tested, 1.6% active | AID 686970;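 also: NT is the 2HG producing partner of a matched IDH1 knockdown line; 0% = DMSO-treated cells and -100% = media-only wells without cells; nearly all actives have a fitted effect of over 55% in size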
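Luminescent CellTiter-Glo readout after 48 hours of compound exposure at 37 degrees C defined viability of HT-1080-NT cells. Activity was normalized to DMSO wells and cell-free media wells; concentration-response curves were fitted and assigned curve classes.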
ATXN2 expr inh: ATXN2 expression inhibition; HEK-293 ATXN2-luciferase reporter, luminescence, 24 h; Potency, µM (series often up to 57 µM), without a hit: top-dose activity change, negative = inhibition, usual class: inhibitors; 360,000 tested, 0.72% active; also: % is scaled to controls: 0 for no effect and ±100 for the full control effect; nearly all actives have a fitted effect of over 55% in size
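ATXN2-luciferase reporter cells (luciferase flanked by upstream and downstream ATXN2 gene portions) were treated 24 h at 37 °C with compounds at up to 57 uM. SteadyGlo luminescence gave expression; GF-AFC fluorescence gave viability.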
ATXN viability: cell viability loss in ATXN counter-screen | S2 cells (HEK-293 line with an ATXN2-luciferase reporter) viability, CellTiter-Fluor protease fluorescence, 24 h | Potency, µM (highest dose often 56.7 µM), actives largely listed as cytotoxic | 400,000 tested, 0.49% active | AID 651635; also: nearly all actives have a fitted effect of over 40% in size
KB-V1 cytotox: kills drug-selected multidrug resistant KB-V1 cells; 400,000 tested, 3.4% active; Potency, µM (doses to about 46.1 µM), hits mostly cytotoxic; KB-V1 MDR cells viability, CellTiter-Glo, 72 h; also: % is scaled to controls: 0 for no effect and ±100 for the full control effect; nearly all actives have a fitted effect of over 60% in size
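Following 72 h at 37 degrees C with compound, KB-V1 cell viability was read by CellTiter-Glo luminescence, medium being phenol-red-free DMEM plus 10% FBS; concentration-response parameters came from normalized, curve-fitted qHTS data.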
KB-3-1 cytotox: KB-3-1 parental cell cytotoxicity | KB-3-1 viability, CellTiter-Glo ATP luminescence, 72 h | Potency, µM (highest dose often 46.1 µM), most hits filed as cytotoxic | 400,000 tested, 1.4% active; also: % is scaled to controls: 0 for no effect and ±100 for the full control effect; nearly all actives have a fitted effect of over 60% in size
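Cytotoxicity in the drug-sensitive parental line KB-3-1 was scored as loss of CellTiter-Glo luminescence following 72 h incubation with compound. Values come from curve fitting of normalized concentration-response data.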
* = called active by the depositor; i = inactive; u = inconclusive; x = not tested or not shown; ! = repeats disagree; [ ] = another dose, or the depositor's remark. This is a sample that favours compounds with a hit; in the whole collection about 6.2% have one here. Calls follow the shape of the dose curve; as a rule, active = well fitted curve in the direction sought with a large enough effect; inconclusive = small, poorly fitted or top-dose-only effect, or another doubt; inactive = no such curve, though single readings can be large; an effect the other way counts as inactive or inconclusive. Potency is read from the fitted curve at half-maximal effect.

SMILES | HT1080 IDH1KD tx | HT1080-NT tox | ATXN2 expr inh | ATXN viability | KB-V1 cytotox | KB-3-1 cytotox
CC(C)c1ccc(NC(=O)CCc2ccccc2)cc1 | 5.8µM* | u | 27.1% | i | 7.31µM* | u
Cc1ccc(S(=O)(=O)/N=C(\N)Nc2nc(C)c3ccccc3n2)cc1 | 9.3% | 0.5% | 8.9% | i | 9.2µM* | i
CCCCOc1ccc(CC(=O)NOC)cc1 | x | x | x | x | i | i
Fc1ccc(CCNc2ncnc3[nH]ncc23)cc1 | -10.2% | 0.8% | 21.7% | i | 4.11µM* | 11.6µM*
COC(=O)C1=C(C)NC2=C(C(=O)CCC2)C1c1cn(Cc2ccc(Cl)cc2Cl)nc1-c1ccccc1 (stereo not given) | u | -27.1% | -28.2% | i | u | u
O=C(Nc1ccc2c(c1)OCCO2)C(c1ccnc2ccccc12)N1CCN(C/C=C/c2ccccc2)CC1 (stereo not given) | 14.6µM* | u | u | u | u | u
O=c1c2oc3ccccc3c2n(Cc2ccccc2F)c(=O)n1Cc1ccco1 | x | x | 2.8% | i | i | i
O=C(CN1CCC(NC(=O)c2ccc(F)cc2)CC1)NCc1ccccc1F | 9.6% | 2.6% | 11.5% | i | 11.6µM* | i
Cc1sc(NC(=O)/C=C/c2ccc3c(c2)OCO3)nc1-c1ccccc1 | u | -10.4% | u | u | 2.91µM* | 1.3µM*
COC(=O)c1ccc(COc2cccc3c2CCN(Cc2cccc(C)c2)C3=O)o1 | -23.6% | -19.0% | -31.9% | i | 16.4µM* | u
COC(=O)c1ccccc1NC(=O)c1sc2nc(C)cc(C)c2c1NC(=O)c1ccccc1Cl | x | x | 9.3% | u | i | u
Cc1ccc(Cl)cc1N1CCN(C(=O)CN2C(=O)COc3ccc(S(=O)(=O)N4CCCCCC4)cc32)CC1 | x | x | -6.9% | i | 25.9µM* | u
Fc1ccccc1C(NCCc1ccc(Cl)cc1)c1nnc(-c2ccccc2)o1 (stereo not given) | x | x | -15.4% | i | u | i
COC(=O)[C@@]12C[C@@H](CC(=O)NCCCCc3ccccc3)C(=O)N(Cc3ccc4c(c3)OCO4)C1=CCC(C)(C)C2 | u | u | x | x | 23.1µM* | u
CN1CCN(c2ccc(-c3nc(-c4ccccc4)no3)cc2[N+](=O)[O-])CC1 | x | x | -7.4% | i | i | i
COc1cccc(NC(=O)/C=C/c2ccc(S(=O)(=O)N3CCOCC3)cc2)c1 | -1.8% | 2.2% | 22.4µM* | i | i | i
COc1ccccc1/C=N\Nc1cn[nH]c(=O)c1Cl | u | -28.6% | 64.6% | i | 8.2µM* | i
CCOC(=O)C1CCN(Cc2ccc(OC)c(C)c2OC)CC1 | 8.2% | -0.6% | -13.4% | i | u | i
Cc1nc(NCc2ccco2)c2c3c(sc2n1)CCC3 | u | u | 29.5% | i | i | u
CC(C)(C)C1=CC(=Nc2ccccc2N)C=C(C(C)(C)C)C1=O | u | u | 14.0% | i | u | u
O=C(CSc1nnc(-c2ccccc2)o1)Nc1ccccc1F | u | -29.5% | u | i | u | i
O=C(Cc1ccc(Br)cc1)NO | 0.1% | -13.1% | x | x | x | x
COc1ccc(-c2oc3cc(O)c(OC)c(O)c3c(=O)c2OC)cc1O | 0.581µM* | 0.411µM* | 57.4% | u | 0.651µM* | 0.82µM*
Cc1ccc(NC(=O)N2CCc3ccccc32)cc1C | -6.8% | -17.5% | 3.0% | i | i | i
CCc1ccc(NC(=O)N(Cc2cn(CC)c3ccccc23)C2CCCCC2)cc1 | x | x | u | x | i | u
SMILES | HT1080 IDH1KD tx | HT1080-NT tox | ATXN2 expr inh | ATXN viability | KB-V1 cytotox | KB-3-1 cytotox
CC(=O)c1cccc(NC(=O)c2ccc(-n3c(C)nnc3C)cc2)c1 | x | x | 2.5% | i | i | u
CCN(CC)S(=O)(=O)c1cccc(C(=O)N/N=C/c2ccccc2OCC(=O)O)c1 | 8.6% | 13.3% | 0.7% | i | i | i
CN(C)c1ncc(S(=O)(=O)c2ccc(Cl)cc2)c(-c2ccc(Cl)cc2Cl)n1 | -14.0% | -5.1% | -10.8% | i | 18.4µM* | u
COc1ccc2c(c1)-c1nc(-n3ncc(C(=O)N(C)C(C)c4ccon4)c3C3CC3)ncc1CC2 (stereo not given) | x | x | x | i | x | x
CCOC(=O)Cn1c(=O)cc(C)c2c(C)nn(-c3cccc(F)c3)c21 | x | x | -12.1% | i | i | i
CCc1cccc(C)c1NS(=O)(=O)c1cc2[nH]c(=O)c(=O)[nH]c2cc1C | x | x | 14.8% | u | u | i
O=C(NCCc1csc(-c2cccnc2)n1)c1cccc(C(F)(F)F)c1 | x | x | -22.5% | i | 9.2µM* | u
Cc1ccc(-c2nn(-c3ccccc3)cc2C=C2C(=O)CC(C)(C)CC2=O)cc1 | u | -28.5% | -25.1% | u | 18.4µM* | u
Cc1cccc(C(=O)N2CCOc3ccc(CN(C)Cc4cc(C5CC5)n[nH]4)cc3C2)n1 | x | x | x | i | x | x
C#C[C@]1(O)CC[C@H]2[C@@H]3CCC4=C(CCC(=O)C4)[C@H]3CC[C@@]21C | 0.5% | -21.0% | 4.2% | i | 14.6µM* | u
Cc1ccc(O)c(NC(=O)c2ccc(Br)c(S(=O)(=O)N3CCCCC3)c2)c1 | x | x | u | u | u | i
CN(Cc1ccccc1)C(=O)c1ccc2c(c1)N(Cc1ccccc1F)C(=O)c1ccccc1S2(=O)=O | x | x | 0.0% | i | i | i
C=CCn1c(SCC(=O)Nc2ccc3c(c2)OCCO3)nnc1-c1ccco1 | 0.2% | 2.6% | 5.0% | i | 9.2µM* | i
COc1ccc(CCNC(=O)C(=O)NCC(c2cccs2)S(=O)(=O)c2cccs2)cc1 (stereo not given) | x | x | -16.8% | i | u | u
CN(C)c1ccc(N=Nc2ccnc3ccccc23)cc1 | x | x | x | x | i | u
CCN(CC)C(=O)CSC1=N/C(=C/c2ccco2)C(=O)N1c1ccc(OC)c(Cl)c1 | 0.3% | -10.6% | u | 5.01µM* | i | i
Cc1cccn2c(=O)c(C=O)c(N3CCCCCC3)nc12 | u | -6.2% | -5.8% | i | 14.6µM* | i
CCN(CC)C(=O)CSc1nnc2nnc3cc(C)ccc3n12 | -6.0% | 3.8% | -17.5% | i | 20.6µM* | i
CC1CCCN(S(=O)(=O)c2ccc(C(=O)Nc3nnc(-c4ccccn4)o3)cc2)C1 (stereo not given) | -5.7% | -3.4% | x | i | u | u
O=[N+]([O-])c1ccc(/C=N/Nc2ccc3ccccc3c2)o1 | u | u | -6.0% | u | i | i
